# Source: PubChem BioAssay AID463173 (ICCB-Longwood Screening Facility, Harvard Medical School, 2010)
# Hit rate of the full screen: of about 52,000 compounds, about 1,700 (3.3%) were called active. This is one part of a sample in which actives are shown more often than they occur. Rule as the data show it: active = survival mostly below about 52% (no sharp cut-off); inactive = mostly above about 56%.
# System: Wild type
# Test: S. aureus survival, RN4220 and DeltatarO strains – OD600, teichoic acid synthesis inhibitors, primary screen (AID 463173)
# Settings: S. aureus RN4220 wild type/DeltatarO growth, OD600, 18 h, stronger effect = lower value, screened at 18.75 µg/mL (by protocol)
row,Compound,survival
1,O=c1c(-c2cc(-c3ccccc3)nc3c2COc2ccc(Cl)cc2-3)coc2ccccc12,75% (inactive)
2,Cc1ccc(C(=O)Nc2c(C)nc3ccccn3c2=O)cc1,88% (inactive)
3,COc1ccc(CNC(=O)c2cc(-c3ccc(C)c(C)c3)n[nH]2)cc1,67% (inactive)
4,Cc1nc(-c2ccc(C)c(S(=O)(=O)N3CCC(C(=O)Nc4ccc(Cl)cc4)CC3)c2)no1,121% (inactive)
5,CCn1c(SCC(=O)Nc2ccccc2C(=O)OC)nc2ccsc2c1=O,83% (inactive)
6,CCCCNc1cc(NC2CCCCC2)c2c3c(onc13)-c1ccccc1C2=O,117% (inactive)
7,Clc1cccc(N2CCN(c3ncnc4c3nc3n4CCCCC3)CC2)c1,3% (active)
8,Cc1nc2nc(SCC(=O)Nc3ccccc3Cl)nn2c(C)c1Cc1ccccc1,-3% (active)
9,COc1ccc2cc(-c3nc(-c4ccc(N(C)C)cc4)no3)c(=O)oc2c1,99% (inactive)
10,Cc1ccc(Sc2c(C)nn(C(=O)COc3ccc(F)cc3)c2C)cc1,85% (inactive)
11,COc1cc(C2CC(=O)Nc3c2c(=O)[nH]c2ncnn32)ccc1O (centres undefined),77% (inactive)
12,COc1ccc2c(c1)-c1nc(NC(=O)c3ccc(Cl)cc3)sc1CC2,93% (inactive)
13,Cc1ccc(-c2nc(CCNC(=O)C(=O)Nc3ccc(C)c(Cl)c3)cs2)cc1,47% (inactive)
14,COC(=O)c1ccc(Nc2nc(-c3ccccc3Cl)nc3ccccc23)cc1,36% (inactive)
15,CCc1ccc(N2C(=O)CSC23C(=O)N(Cc2ccc(C)cc2)c2ccccc23)cc1 (centres undefined),66% (inactive)
16,COc1ccc(NCc2cc3cc4c(cc3n(CC(=O)Nc3cc(C)cc(C)c3)c2=O)OCO4)cc1,60% (inactive)
17,O=C(Cn1c(=O)n(Cc2ccc(C(=O)NCc3ccc4c(c3)OCO4)cc2)c(=O)c2ccccc21)Nc1ccc(F)cc1F,111% (inactive)
18,COc1ccc(C)cc1NC(=O)CN1C(=O)CCc2cc(S(=O)(=O)N3CCOCC3)ccc21,128% (inactive)
19,Cc1cc(Nc2ccccc2F)n2nc(-c3ccccc3)nc2n1,84% (inactive)
20,COc1cccc(OCc2nc3ccccc3n2CCOc2ccc(C)cc2)c1,62% (inactive)
21,CCOCCCn1c(SCC(=O)Nc2ccc(C)cc2)nc2ccccc2c1=O,83% (inactive)
22,CCN(c1ccccc1)S(=O)(=O)c1ccc(NC(=O)c2nc(SC)ncc2Cl)cc1,88% (inactive)
23,c1ccc(-c2nc3cc(Cc4ccc5oc(-c6ccccn6)nc5c4)ccc3o2)nc1,113% (inactive)
24,COc1ccccc1N=C1SC(C(=O)Nc2ccccc2OC)CC(=O)N1C (centres undefined),73% (inactive)
25,Fc1cccc(Cl)c1Cn1c(-c2cccs2)nc2ccccc21,26% (active)
26,CCCn1cc(S(=O)(=O)c2ccc(OC)cc2)c(=O)c2cc(F)c(N3CCCC(C)C3)cc21 (centres undefined),71% (inactive)

row,Compound,survival
1,CCn1c2c(c(=O)n3ncc(C(=O)Nc4cc(Cl)ccc4OC)c13)CN(Cc1ccc(OC)cc1)CC2,72% (inactive)
2,Cc1ccc2nc(N3CCN(c4ccc(F)cc4)CC3)c3nnnn3c2c1,14% (active)
3,COc1ccc(OC)c(CNC(=O)c2ccc3c(c2)c(C)c(C)n3Cc2ccc(Cl)cc2)c1,82% (inactive)
4,O=c1c2oc3ccccc3c2n(Cc2cccc(F)c2)c(=O)n1Cc1ccc2c(c1)OCO2,86% (inactive)
5,COc1ccc(C2=C(Nc3ccc(Br)c(C)c3)c3ccccc3C2=O)cc1,20% (active)
6,COc1ccc(NC(=O)c2nnn(CC(=O)Nc3cc(C)cc(C)c3)c2N)c(OC)c1,139% (inactive)
7,CCCOc1ccc(Nc2cc(C)nc(C)n2)cc1,82% (inactive)
8,Cc1ccc(OCCn2c(CCNC(=O)C3CCCCC3)nc3ccccc32)cc1,65% (inactive)
9,O=C1CC2CCCC(CN1)N2CC(=O)NCc1ccco1 (centres undefined),104% (inactive)
10,CCOC(=O)C1CCCN(c2c(C(=O)c3ccc(C)cc3)cnc3ccc(OCC)cc23)C1 (centres undefined),2% (active)
11,O=c1cccc2n1CC1CC(C2)N(c2nc(N3CCCCC3)nc(N3CCCCC3)n2)C1 (centres undefined),104% (inactive)
12,Cc1ccc2nc(N3CCC(C(=O)N4CCN(c5cccc(C)c5C)CC4)CC3)[nH]c2c1,76% (inactive)
13,Cc1ccc(O)c(NC(=O)COCc2cc(-c3ccco3)on2)c1,87% (inactive)
14,Cc1nn(C(=O)COc2ccccc2)c(C)c1Sc1ccccc1,94% (inactive)
15,Cc1ccc(C(=O)Nc2c(C(=O)NC(C)(C)C)oc3ccccc23)cc1,0% (active)
16,CSc1ccc(/C=C(\C#N)C(=O)NC2CCCCC2)cc1,95% (inactive)
17,CCCn1c(NCc2ccc(N(CC)CC)cc2)nc2ccccc21,0% (active)
18,Cc1ccc(CCNC(=O)c2cc3c(s2)-c2c(C)cccc2OC3)cc1,88% (inactive)
19,CCOC(=O)Cn1c(=O)n(CC2CCCO2)c2nc(-c3ccccc3)nc(C(N)=O)c21 (centres undefined),56% (inactive)
20,O=C(CSc1nccn1Cc1ccccc1)Nc1ccc2c(c1)OCO2,138% (inactive)
21,Fc1ccc(-c2ccc(NCc3ccccc3)nn2)cc1,119% (inactive)
22,CN1C(C(=O)NC(C)(C)C)=CC(c2ccc3c(c2)OCO3)=NS1(=O)=O,84% (inactive)
23,CC1CCc2nc3ncn(Cc4ccccc4C#N)c(=O)c3cc2C1 (centres undefined),71% (inactive)
24,COc1ccc(Cn2c(SCc3ccc(C(=O)NCc4ccccc4F)cc3)nc3cccnc32)cc1,67% (inactive)
25,CSc1nc2sc3c(c2c(=O)n1-c1ccccc1)CCC(C(C)(C)C)C3 (centres undefined),12% (active)
26,CCOc1ccc(-c2nc3c(c(SCC(=O)N4CCCCC4)n2)Cc2cccc(OC)c2O3)cc1,75% (inactive)

row,Compound,survival
1,Cc1cc(-c2ccc(C)c(S(=O)(=O)Nc3ccccn3)c2)on1,73% (inactive)
2,COc1ccccc1N(C)C(=O)Cn1c(=O)oc2cc(S(=O)(=O)N3CCCC3)ccc21,127% (inactive)
3,CCOc1ccc(CNC(=O)c2cnc3sc(N(CC)CC)nn3c2=O)cc1,75% (inactive)
4,COc1cccc(NC(=O)c2cc3c(=O)n(Cc4cccnc4)ccc3nc2C)c1,78% (inactive)
5,CC1CCCCN1C(=O)CSc1n[nH]c(-c2ccccc2Cl)n1 (centres undefined),72% (inactive)
6,CC(C)Cn1c(-c2ccccc2Cl)nc2ccccc21,26% (active)
7,CCOC(=O)c1cnc2c(ccc3ccccc32)c1Nc1cccc(C(F)(F)F)c1,37% (inactive)
8,CCN1CCOC(=O)C1CC(=O)Nc1ccc(C(C)=O)cc1 (centres undefined),65% (inactive)
9,Cc1ccccc1NC(=O)Cn1nc(-c2ccccc2)nc(Cc2ccccc2)c1=O,70% (inactive)
10,COC(=O)c1sc2cccc(F)c2c1S(=O)(=O)Nc1ccc(C)cc1Cl,63% (inactive)
11,Cc1cc(C(=O)Nc2cccc(C(F)(F)F)c2)c2c(C)nn(-c3cccc(F)c3)c2n1,-1% (active)
12,Cc1ccccc1C(=O)Nc1ccccc1C(=O)OCc1cc(=O)n2ccsc2n1,98% (inactive)
13,COC(=O)c1c(NC(=O)CCCOc2ccccc2C)sc2c1CCC2,4% (active)
14,COc1ccc(NC(=O)C2CCN(S(=O)(=O)c3c(C)noc3/C=C/c3ccco3)CC2)cc1,128% (inactive)
15,COc1ccccc1N1CCN(C(=O)c2cnn(-c3ccc(F)cc3F)c2C2CCNCC2)CC1,0% (active)
16,CCc1ccccc1NC(=O)C(C)n1c(=O)cc(C)c2c(C)nn(-c3ccccc3)c21 (centres undefined),72% (inactive)
17,O=C(CCC(=O)N1Cc2ccccc2Oc2ncccc21)Nc1ccc(Cl)cc1,10% (active)
18,CCCCOc1ccc(C(=O)N(Cc2nc(-c3ccc(Cl)cc3)no2)C(C)C)cc1,85% (inactive)
19,N#C/C(=C/C=C/c1ccco1)c1nc2ccccc2[nH]1,113% (inactive)
20,CCOc1ccc(C(=O)N2CCCCC2CCN2CCOCC2)cc1 (centres undefined),88% (inactive)
21,CCCN(CCC)CCCNC(=O)Cn1cnc2onc(-c3ccc(F)cc3)c2c1=O,73% (inactive)
22,Cc1cccc(CC(=O)NC2CC(=O)N(c3cccc(F)c3)C2)c1 (centres undefined),60% (inactive)
23,COc1ccc(Cn2c(=O)sc3ccccc32)cc1,111% (inactive)
24,CCn1ccc2c(OCC(=O)Nc3ccc(OC)cc3OC)cccc2c1=O,-3% (active)
25,COc1cccc(NC(=O)Cn2c(=O)ccc3cc(S(=O)(=O)N4CCC(C)CC4)ccc32)c1,73% (inactive)
26,CCCN(C(=O)c1cc2c(s1)-c1ccccc1OC2)c1ccccc1F,-2% (active)

row,Compound,survival
1,Cc1ccc(NC(=O)c2cc(C)nc3c2c(C)nn3-c2cccc(Cl)c2C)c(C)c1,-6% (active)
2,O=C1CC(=O)SC(c2ccccc2)=N1,105% (inactive)
3,Cc1ccc(NS(=O)(=O)c2ccc3nc(-c4ccccc4)[nH]c3c2)c(Br)c1,63% (inactive)
4,Cc1ccc(CNC(=O)CSCc2nc(-c3cccc(C)c3)oc2C)cc1,-1% (active)
5,O=C(NCc1ccccc1Cl)c1ccc(CSCc2ccccc2Cl)o1,66% (inactive)
6,COc1ccc(CNC(=O)c2ccc(-c3nc(CSc4ccccc4)c(C)o3)cc2)cc1OC,77% (inactive)
7,Cc1ccc(C)c(N2CCN(C(c3ccccc3)c3nnc(-c4ccccc4F)o3)CC2)c1 (centres undefined),53% (inactive)
8,CC1CCN(S(=O)(=O)c2ccc3c(ccc(=O)n3CC(=O)NCc3ccc(Cl)cc3)c2)CC1,59% (inactive)
9,COc1cccc(OC)c1Cn1nnc2c(=O)[nH]c(C3CCN(C(=O)c4ccccc4)CC3)nc21,76% (inactive)
10,COc1cccc(NC(=O)CSc2nccn2C2CCCC2)c1,73% (inactive)
11,COc1ccc(C(=O)NCC(c2ccc3c(c2)OCO3)N2CCN(C)CC2)cc1 (centres undefined),60% (inactive)
12,Cc1cn2c(=O)cc(COC(=O)c3cccc(NC(=O)c4ccccc4C)c3)nc2s1,71% (inactive)
13,CCOC(=O)c1ccc(NC(=O)CC2Nc3cccc4cccc(c34)NC2=O)cc1 (centres undefined),-13% (active)
14,Cc1c(NC=O)c(=O)n(-c2ccccc2)n1C,107% (inactive)
15,COC(=O)c1cc(S(=O)(=O)N2CCN(c3cc(Cl)ccc3C)CC2)c[nH]1,8% (active)
16,Cc1ccc(Nc2nc(C(N)=O)c(NC(=O)c3ccccc3Br)s2)cc1,71% (inactive)
17,COCCc1nn2c(=O)cc(COC(=O)c3ccccc3C)nc2s1,-6% (active)
18,Cc1ccc(-c2cc(C(=O)Oc3ccc(C#N)cc3)no2)cc1C,82% (inactive)
19,Cc1ccc(C)c(N2CCN(C(c3ccc(F)cc3)c3nnc(-c4ccccc4)o3)CC2)c1 (centres undefined),14% (active)
20,Cc1cccc(C(=O)Nc2ccc(-c3nc4cc(C(C)C)ccc4o3)cc2)c1,47% (inactive)
21,CCCCOc1ccc(C2=NC(c3ccncc3)=Nc3ccc(OCC)cc3N2)cc1,90% (inactive)
22,CCC(=O)C1=C(c2ccc(C)cc2)N(C(=O)CC)n2c(nnc2C2CCCCC2)S1,76% (inactive)
23,COc1ccc(NC(=O)CSc2nc(-c3ccccc3)nc3cc(=O)[nH]n23)cc1,73% (inactive)
24,COc1ccccc1N1CCN(S(=O)(=O)c2ccc(-c3ccno3)cc2OC)CC1,82% (inactive)
25,CCC(C)NC(=O)c1cc2n(n1)CCCN(Cc1ccc(C)cc1)C2=O (centres undefined),88% (inactive)
26,CCOC(=O)c1cnc2c(C)c(Cl)ccc2c1Nc1ccc(C)cc1C,140% (inactive)
